# Rows were chosen to be rich in hits. Some 8.3% of all compounds tested hit in one or more screens of this group.
# LASV entry inh – Lassa virus entry inhibition; Lassa virus pseudotype entry inhibition, cell reporter; Potency, µM (series often up to 37.9 µM), without a hit: at the highest dose activity change, negative = inhibition, usual class: inhibitors; actives 1.2% (n = 300,000); AID 540256; calls by dose curve; tested in HEK293 cells; also: potency is read from the fitted curve at half-maximal effect; nearly all actives have a fitted effect of over 50% in size
# MARV entry inh – blocks Marburg virus binding to or entry into cells; Marburg virus pseudotyped entry inhibition, cell reporter; Potency, µM (highest dose often 37.8 µM), inactives show at the top dose activity change, negative = inhibition, most hits filed as inhibitors; actives 1.8% (n = 300,000); AID 540276; calls by dose curve; tested in HEK293 cells; also: potency is read from the fitted curve at half-maximal effect
# HCMV inh – inhibitors of human cytomegalovirus; HFF cells, HCMV-luciferase reporter, 72 h; hits give low values; activity change, negative = inhibition, % at 57.5 µM; actives 4.5% (n = 410,000); in the data active = activity change below about -60%; inconclusive = no clear call, values can overlap the other calls; inactive = above about -39%
#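 After 16 h attachment at 37C, HFF cells received test compound and HCMV-luciferase (1 PFU/cell); reporter luminescence read 72 h later, data normalized against buffer-only and known inhibitor Salinomycin.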
# Giardia FBPA inh – inhibitors of Giardia lamblia fructose-1,6-bisphosphate aldolase; Potency, µM (highest dose often 59.6 µM), for inactives: at the top dose activity, negative = inhibition, usual class: inhibitors; purified Giardia FBPA; actives 0.71% (n = 290,000); AID 2451; A8B2U2; also: potency is read from the fitted curve at half-maximal effect; nearly all actives have a fitted effect of over 55% in size
# Target sequence (A8B2U2 whole entry, looked up): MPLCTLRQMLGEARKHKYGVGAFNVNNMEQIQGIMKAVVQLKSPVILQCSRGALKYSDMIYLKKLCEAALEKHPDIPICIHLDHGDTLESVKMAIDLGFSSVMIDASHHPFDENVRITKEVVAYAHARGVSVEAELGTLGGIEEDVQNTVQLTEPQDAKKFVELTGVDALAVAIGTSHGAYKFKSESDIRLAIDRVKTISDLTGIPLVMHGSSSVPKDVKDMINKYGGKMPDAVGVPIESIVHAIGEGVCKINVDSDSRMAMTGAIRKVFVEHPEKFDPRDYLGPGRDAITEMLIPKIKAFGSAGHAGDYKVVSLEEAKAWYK
#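 40 nM FBPA preincubated 10 min at RT with compound (up to 57.5 uM final), then substrate plus GAPDH/TPI/NAD/arsenate coupling and diaphorase/resazurin added. Fluorescence read after 20 min at RT, 525/598 nm.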
# FMDV inh – antivirals against foot and mouth disease virus. actives 1.2% (n = 410,000). Potency, µM (doses to about 57.9 µM), for inactives: top-dose activity change, negative = inhibition, actives largely listed as inhibitors. AID 1159524. FMDV antiviral cell-based qHTS; calls by dose curve; tested in HEK293T cells; also: read-out not given here; potency is read from the fitted curve at half-maximal effect; nearly all actives have a fitted effect of over 45% in size
# HCV inh – HCV inhibition | Huh7.5.1 HCVcc-Cre infection, luciferase reporter, 44 h | Potency, µM (highest dose often 41.8 µM), for inactives: top-dose activity change, negative = inhibition, hits mostly inhibitors | actives 3.4% (n = 340,000); also: potency is read from the fitted curve at half-maximal effect
#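 Reporter virus HCVcc-Cre (~0.5 moi) infects cells exposed to compound; seeding density 1,000 cells/well with 4 h settling beforehand. Luminescence, 15 sec read, taken 44 h post-infection following a 15 min RT substrate incubation.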
# * marks the source's active call; other numbers are inactive results; ? = inconclusive; . = no result given; + = active, no number; [ ] = another dose, or the depositor's remark. Unless noted, calls follow the shape of the dose curve; as a rule, active = well fitted curve in the direction sought with a large enough effect; inconclusive = small, poorly fitted or top-dose-only effect, or another doubt; inactive = no such curve, though single readings can be large; an effect the other way counts as inactive or inconclusive. % is scaled to controls: 0 for no effect and ±100 for the full control effect.
SMILES,LASV entry inh,MARV entry inh,HCMV inh,Giardia FBPA inh,FMDV inh,HCV inh
COc1ccc(C(=O)/C=C/C(=O)N(CC(=O)NC2CCCCC2)CC2CCCO2)c(O)c1 (centres undefined),.,.,55.8,-5.3%,7.94µM*,?
COc1cccc(C(C)(O)c2nc(-c3cncnc3)cs2)c1 (centres undefined),.,.,-20.4,.,-26.4%,.
NCCCCC(NC(CCc1ccccc1)C(=O)O)C(=O)N1CCCC1C(=O)O (centres undefined),.,.,.,2.6%,-7.4%,.
CCC(=O)N1CCc2cc(Br)cc(S(=O)(=O)CCC(=O)NCc3ccc(F)cc3)c21,?,-5.6%[46.1 µM],-4.8,.,-11.9%,.
COCCNC(=O)CSCc1c(F)cccc1Cl,20.4%,0.3%,25.6,1.6%,.,22.8%
Cc1cc(NC(=O)CCCn2c(C)c3cnn(-c4ccccc4)c(=O)c3c2C)ccc1Br,-0.1%[46.1 µM],-14.1%[46.1 µM],10.0,.,-1.4%,.
COc1ccc(-c2nc3ccc(C(=O)NCc4ccccc4)cc3nc2-c2ccc(OC)cc2)cc1,19.5%[46.1 µM],.,-4.6,.,22.2%,.
COc1ccccc1-c1noc2nc(Nc3cccc(Cl)c3)ccc12,.,.,18.1,.,.,.
COc1ccc(NC(=O)N2CCN(c3ccc([N+](=O)[O-])cc3)CC2)cc1OC,?,?,-34.2,?,-28.5%,10µM*
O=C(ONC(=O)C1C2C=CC(C2)C1C(=O)NOC(=O)c1ccccc1)c1ccccc1 (centres undefined),7.94µM*,3.98µM*,-30.0,.,-23.5%,?
CC1CCN(CCn2c(=S)[nH]c3ncccc3c2=O)CC1,.,1.7%,.,.,.,.
COc1cc(SC)ccc1C(=O)Nc1ccc(Cl)cn1,?,1.12µM*,-74.9*,-11.2%,10µM*,6.8%
O=S(=O)(c1ccc(-c2cnc(C3CC3)o2)cc1)N1CCN(c2ccc(F)cc2)CC1,7.94µM*,.,-77.2*,.,0.0%,.
CC(C)CC(=O)NC(=S)Nc1ccc(N2CCN(C(=O)c3cccs3)CC2)cc1,5.62µM*,?,-36.4,4.5%,?,?
CCOCCCn1c(SCC(=O)Nc2ccccc2)nc2ccccc2c1=O,?,-20.3%,-38.4,4.5%,-19.6%,-6.7%
Cc1ccc2c(n1)sc1c(=O)n(-c3cccc(C(F)(F)F)c3)nnc12,?,-11.3%[46.1 µM],8.2,.,38.1%,.
Cc1cc(C)c(C(=O)Nc2ccccc2)c(SCC(=O)Nc2ccc(Br)cc2C)n1,-18.0%[46.1 µM],?,-69.2*,.,-11.5%,.
O=C(O)c1ccc(-n2nnc3ccccc32)c([N+](=O)[O-])c1,10.6%,12.1%,11.0,9.6%,19.3%,33.6%
COC(=O)C1CC23C=CCN4CCC5(c6ccccc6NC15C2C)C43 (centres undefined),?,?,-83.5*,-10.8%,-1.5%,-3.8%
COc1ccc(N2C(=O)C3CC(C)=C(C)CC3C2=O)c(OC)c1 (centres undefined),7.8%,-3.8%,1.3,5.6%,-21.8%,20.4%
Cc1cc(-n2c(C)cc(C(=O)CSc3ncnc4ccccc34)c2C)no1,?,9.2µM*,-78.3*,?,12.6µM*,2.82µM*
COC(C)(C)CCCC(C)C/C=C/C(C)=C/C(=O)O (centres undefined),.,.,.,4.7%,-17.6%,.
C=CCNc1cccc2c1S(=O)(=O)N[C@H](C)CO2,.,.,10.6,.,.,.
Cc1ccc(Cn2c(N)nc3ccccc32)cc1,-16.1%[46.1 µM],?,?,-6.4%,-29.7%,10µM*
CCOC(=O)N1CCN(C(=O)c2ccc3nc4ccsc4c(=O)n3c2)CC1,.,.,38.6,1.7%,-16.8%,1.4%
SMILES,LASV entry inh,MARV entry inh,HCMV inh,Giardia FBPA inh,FMDV inh,HCV inh
COc1ccc(-c2nc(-c3ccc(Br)o3)no2)cc1OC,.,.,-3.7,0.3%,26.4%,?
C=CCOC(=O)N[C@@H](c1cccc(OC)c1)[C@@H](C)C=CCC(=O)O,.,6.7%[14.2 µM],.,.,.,.
Cc1ccc2c(=O)n3c(nc2c1)C(Cc1ccc(O)cc1)NC(=O)c1cc2ccccc2cc1-3 (centres undefined),.,.,-65.5*,.,?,.
O=C(Cc1cccc(NC(=O)C2CCCN(C(=O)CCc3ccccc3)C2)c1)Nc1cccc(C(=O)N2CCCCC2)c1 (centres undefined),.,.,-28.6,.,?,4.47µM*
Cc1ccc(CCNc2nc3c(S(=O)(=O)c4ccc(C)cc4)nnn3c3ccsc23)cc1,13.7%[46.1 µM],.,32.1,.,4.2%,.
Cc1cc(Oc2ccc(-c3ccccc3)cc2)nc(N2CCOCC2)n1,3.98µM*,11.2µM*,19.2,0.6%,?,-7.8%
COc1ccc(Nc2nnc(-c3ccc(C)cc3)c3ccccc23)cc1C(=O)N1CCCCC1,?,?,-73.3*,-2.0%,?,?
COc1cc(C(=O)Nc2nc(-c3ccc(C)cc3)cs2)ccc1OCC(=O)N1CCOCC1,6.5%,-2.4%,-30.3,-4.6%,22.4µM*,11.2µM*
Cc1cc(Nc2ccccc2)nc(NCc2ccccc2)n1,?,?,-66.5*,5.0%,-18.8%,?
Cc1sc2ncnc(NC3CCN(Cc4ccccc4)CC3)c2c1C,?,?,-80.7*,-0.7%,?,1µM*
O=C(O)CCC/C=C\C[C@@H]1[C@@H](/C=C/[C@H](O)C2Cc3ccccc3C2)[C@@H](F)C[C@@H]1O,?,-8.8%,.,.,.,.
COC(=O)c1ccc(C2NC(=S)N(c3ccccc3)C(C)=C2C(=O)Nc2ccccc2OC)cc1 (centres undefined),6.51µM*,?,-1.0,1.5%,0.9%,?
COc1ccc(Oc2ncc3nc(-c4ccccc4)c(=O)n(Cc4cccs4)c3n2)cc1,.,.,.,-3.7%,-13.0%,.
COc1ccc(Br)c(Cn2c(C)c(C(=O)N(C)Cc3ccc(F)cc3)sc2=O)c1,.,.,-85.0*,.,?,.
CCOc1ccc2nc(Cl)c(C3CC(c4ccccc4)=NN3C(=O)CCC(=O)O)cc2c1 (centres undefined),-3.3%[46.1 µM],10.9%[46.1 µM],14.2,.,1.0%,.
COc1ccc(-n2c(=O)cnc3cnc(N4CCN(C)CC4)nc32)cc1,.,.,.,0.2%,4.3%,.
Cc1nc2c(-c3ccccc3)c(C)[nH]n2c(=O)c1Cc1ccc(C(C)C)cc1,?,?,-14.1,.,?,.
Oc1ccc(CN2CCCc3ccccc32)c2cccnc12,4.47µM*,?,.,1.7%,-2.9%,10µM*
Cc1ccc2[nH]c(=O)c(CN(CC3CCCO3)C(=S)Nc3ccccc3)cc2c1 (centres undefined),?,?,-77.8*,9.7%,?,?
O=C(Nc1ccc(Nc2ccccc2)cc1)C(Cl)Cl,?,?,-63.7*,-8.7%,13.4%,?
CN1CN=C(N[N+](=O)[O-])N(Cc2ccco2)C1,-5.2%,2.3%,-6.7,-0.3%,-7.8%,4.8%
COc1cccc(CSc2nnc(C(F)(F)F)n2Cc2ccc(F)cc2)c1,?,4.7%,0.3,0.3%,-8.3%,-8.3%

# Source: PubChem BioAssay
